A selection: hits, their analogues and other compounds. The true share with any hit is near 4.2%.
NALP3 yeast inh: NALP3 inflammasome inhibitors in reconstituted yeast, primary screen, luminescence, uHTS. Yeast reconstituted NLRP3/ASC/caspase-1, beta-gal luminescence, 24 h. inhibition, % at 10 µM. hit rate 0.39% among 330,000;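 active = inhibition of 50% or more; inactive = inhibition below 50%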;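 note: plate controls were induced DMSO wells for no effect and uninduced yeast grown without galactose for full effect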
tim23-1 inh: growth inhibitors of tim23-1 mutant yeast, primary screen, luminescence, uHTS. S. cerevisiae tim23-1 growth, BacTiter-Glo luminescence, 24 h. inhibition, % at 20 µM. hit rate 1.3% among 330,000. AID 463212, 2010;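 active = growth inhibition of the mutant yeast at or above 50%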;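 note: temperature-sensitive mutant grown at 25 °C; plate controls were DMSO-treated mutant yeast for no effect and medium wells lacking yeast for full effect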
V-ATPase pHluor: regulators of yeast V-ATPase proton pumping, primary screen, pHLuorin cytosolic pH fluorescence; S. cerevisiae; response, % at 10 µM; hit rate 0.37% among 350,000; in the data active = response mostly above about 7.3%, no sharp cut-off; inactive = mostly below about 5.4%; note: actives read high
tim10-1 inh: growth inhibitors of tim10-1 mutant yeast, primary screen, luminescence, uHTS; S. cerevisiae tim10-1 ts strain growth, BacTiter-Glo, 24 h; inhibition, % at 20 µM; hit rate 2.2% among 330,000; AID 463190, 2010;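 active = inhibition of at least 40%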;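 note: mutant grown at 25 °C; 0% = DMSO wells with yeast and 100% = wells holding no yeast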
TIM10 inh: growth inhibitors of isogenic TIM10 control yeast, primary screen, counter-screen for tim10-1 yeast inhibitor project, luminescence, uHTS; S. cerevisiae TIM10 strain growth, BacTiter-Glo luminescence, 24 h; inhibition, % at 10 µM; hit rate 1.4% among 330,000; AID 463195, 2010;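 active = inhibition of 40% or more at the single tested concentration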;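 note: wild-type TIM10 isogenic control strain grown at permissive 25 °C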
NALP1 inh: NALP1 inflammasome inhibitors in reconstituted yeast, colorimetric, S. cerevisiae, triplicate retest; S. cerevisiae NALP1/ASC/caspase-1 growth, X-gal OD620, 72 h; inhibition, % at 10 µM; hit rate 0.61% among 280,000; in the data active = inhibition mostly above about 24%, no sharp cut-off; inactive = mostly below about 32%
NALP3 yeast conf: NALP3 inhibitors retested in yeast, confirmation, luminescence, single concentration; shares compounds with NALP3 yeast inh; yeast expressing human NALP3; inhibition, % at 10 µM; hit rate 81% among 1,300; AID 435006, 2010; in the data active = inhibition above about 48%
Casp1-ASC yeast: CASP1-PYCARD signaling inhibition in yeast, confirmatory test, counterassay for NLRP3 inhibitor program, one-dose | yeast expressing Caspase-1-ASC, luminescence counter screen | shares compounds with NALP3 yeast inh | inhibition, % at 10 µM | hit rate 66% among 1,000
NALP3 retest: NALP3 inhibitors in yeast, repeat test, confirmation, luminescence, single concentration, retest; shares compounds with NALP3 yeast inh; yeast expressing human NALP3, luminescence read-out; inhibition, % at 10 µM; hit rate 53% among 1,000; AID 488794, 2010
Numbers without * were called inactive; nt = not tested or not shown. Cut-off read from the data, not from the text of the source, unless noted: active = inhibition above about 50%; inactive = the rest.

SMILES	NALP3 yeast inh	tim23-1 inh	V-ATPase pHluor	tim10-1 inh	TIM10 inh	NALP1 inh	NALP3 yeast conf	Casp1-ASC yeast	NALP3 retest
N#C/C(=N\Nc1ccc(Cl)c(Cl)c1)C(=O)C1CC1	62*	28	-4	16	18	nt	87*	nt	nt
CCOC(=O)c1c(NC(=O)CSc2nnc(C)o2)sc(C)c1C	52*	31	5	10	10	nt	54*	48	34
Cc1oc(-c2ccc(F)cc2)nc1CN1CCCC(C(=O)N2CCOCC2)C1 (configuration not stated)	7	-6	6	-5	-5	-6	nt	nt	nt
C=CCOc1nc2c(c(=O)n(Cc3ccc(Cl)cc3)c(=O)n2C)n1C	55*	4	-1	4	5	19	42	41	36
O=C(Nc1ccc(NC(=O)c2cccs2)cc1Cl)c1ccco1	38	34	1	-11	19	19	nt	nt	nt
CCOC(=O)c1sc(N/N=C/c2cc(Br)c(O)c(OC)c2)nc1C	26	19	-3	8	-4	4	nt	nt	nt
Cc1cc(N2CCCC2=O)ccc1S(=O)(=O)NC1CCCCC1	26	11	8	-3	15	27	nt	nt	nt
CCOC(=O)c1ccc(Nc2ncnc3c2cnn3C)cc1	20	9	5	2	-4	4	nt	nt	nt
CCCn1c(-c2nonc2N)nc2ccccc21	21	-22	-1	3	-10	-3	nt	nt	nt
NS(=O)(=O)c1ccc(CCNC(=O)c2cccc([N+](=O)[O-])c2)cc1	6	4	-1	-8	-8	15	nt	nt	nt
CCSC1(SCC)N=C(N)C2(C#N)C(c3ccc(F)cc3)C12C#N (configuration not stated)	59*	29	0	30	20	15	50*	65*	47
O=C(Nc1cccc(Cl)c1)Nc1cccc(Cl)c1	11	18	-7	1	7	-5	nt	nt	nt
O=C(/C=C\c1ccccc1)Oc1cccc2cccnc12	53*	43	-2	6	-1	-20	42	41	37
Nc1ncc(Br)cc1S(=O)(=O)N1CCCCCC1	53*	5	-2	-13	-11	37	59*	56*	38
O=C1NCC(Nc2ccc(Br)cc2)C(=O)N1 (configuration not stated)	nt	nt	-3	nt	nt	nt	nt	nt	nt
FC(F)Oc1ccc(NC(=S)NCc2ccccc2)cc1	16	21	-1	12	-2	7	nt	nt	nt
Cn1nc(C(F)(F)F)c2cc(NC(=O)OCc3ccc(C(C)(C)C)cc3)sc21	8	6	-1	9	15	19	nt	nt	nt
CCC1Oc2ccccc2N(Cc2ccccc2C)C1=O (configuration not stated)	-151	18	-2	20	21	-20	-22	nt	nt
O=C(Nc1nnc(-c2cccs2)s1)c1cccc(F)c1	-15	-15	-1	0	-6	0	nt	nt	nt
NNc1nc(-c2ccccc2Cl)nc2ccccc12	15	21	1	21	12	7	nt	nt	nt
CCn1cnc2sc(-c3ccccc3)cc2c1=O	63*	6	-1	15	2	25	56*	66*	56*
CC(Cc1ccccc1)(NC(=O)CN)c1ccccc1 (configuration not stated)	91*	0	nt	-5	4	63*	96*	94*	93*
COc1ccccc1NC(=O)C(C(C)C)N1C(=O)c2ccccc2C1=O (configuration not stated)	9	33	1	24	12	20	nt	nt	nt
N#Cc1nc(COc2cccc(Cl)c2)oc1N1CCCC1	51*	20	4	23	-7	23	65*	55*	44
C#CCn1c(=NC(=O)CN2C(=O)CCC2=O)sc2cc(S(N)(=O)=O)ccc21	3	-3	0	11	3	35	nt	nt	nt
SMILES	NALP3 yeast inh	tim23-1 inh	V-ATPase pHluor	tim10-1 inh	TIM10 inh	NALP1 inh	NALP3 yeast conf	Casp1-ASC yeast	NALP3 retest
c1ccc2c(c1)CCN(c1nc3cc4c(cc3s1)OCO4)C2	56*	32	-1	35	38	15	52*	42	40
Cc1ccc(NC(=O)CSc2nc(=O)n(CCN(C)C)c3c2CCCC3)cc1Cl	-2	-4	3	5	-4	nt	nt	nt	nt
COC(=O)CSc1nc2cc3c(cc2cc1C)OCCO3	69*	33	0	30	36	0	73*	80*	71*
Cc1ccc2occ(/C=N/NC(=O)c3ccc(Cl)cc3)c(=O)c2c1	10	41	-2	19	6	6	nt	nt	nt
Cc1ccc(-c2nnc(-c3ccccc3)c(-c3ccccc3)n2)cc1	-10	21	2	33	26	10	nt	nt	nt
Cc1ccc(C(=O)c2nocc2C(=O)c2cccs2)cc1	55*	46	-1	13	27	25	60*	73*	42
Nc1ccc(Br)cc1-c1nc2ccccc2[nH]c1=O	54*	8	2	-45	0	-1	24	nt	nt
CC(C)c1cccc(C(C)C)c1OCCCCCN1CCOCC1	69*	-16	-4	-53	-22	nt	74*	78*	66*
CCCCOc1ccc2c(c1)C(=O)c1cc(O)ccc1-2	61*	49	1	28	-23	2	70*	66*	62*
FC(F)(F)c1cccc(N2CCc3cn[nH]c32)c1	97*	41	10	23	15	nt	99*	99*	97*
COc1ccc(C(=O)Nc2ccc(Cl)c(Cl)c2)c(OC)n1	10	-5	-5	9	-12	16	nt	nt	nt
Cc1ccc(C(=O)Nc2scc(-c3ccccc3)c2C(=O)O)o1	-7	5	-1	6	18	4	nt	nt	nt
c1csc(-c2nc(NCC3CCCO3)c3ccccc3n2)c1 (configuration not stated)	28	35	-2	23	19	5	nt	nt	nt
CC1=NN(C(=O)c2ccccc2-n2cccc2)C(O)(C(F)(F)F)C1 (configuration not stated)	9	-3	3	1	-16	9	nt	nt	nt
COc1cc(CNCCc2ccccc2)cc(Br)c1OCC(=O)Nc1ccccc1C	54*	4	-2	-20	25	23	44	36	45
O/N=C/c1ccc(OCc2ccccc2)c(Cl)c1	27	38	-1	-4	-33	8	nt	nt	nt
COc1cc(C(=O)Oc2cc(N)n(S(=O)(=O)c3ccccc3)n2)cc(OC)c1OC	9	35	3	25	20	10	nt	nt	nt

Screens deposited in PubChem by several laboratories.
